# Assay results from PubChem BioAssay (NCI).
# This is part of a sample that, as a whole, favours compounds with a hit. Of some 79,000 tested, about 15% had one in any assay. Values without a mark were called inactive. The source made the active and inactive calls. Cut-off read from the data, not from the text of the source: active = growth inhibition above about 70%; inactive = the rest.
# Key:
# [1] = NCI Yeast Anticancer Drug Screen. Data for the rad52 strain (AID 147);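 note: 0% = growth of vehicle-treated control cultures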; settings: S. cerevisiae rad52 mutant growth inhibition, active compounds read high
# Summary of the method: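 Inhibition of yeast growth, referenced to vehicle controls, was the measured output for a strain with defective DNA damage repair.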
# [2] = NCI Yeast Anticancer Drug Screen. Data for the wt1 strain (AID 149);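 note: 0% = growth of vehicle-treated wt1 cultures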; settings: S. cerevisiae wt1 strain (SPY 50644) growth inhibition, active compounds read high
# Summary of the method: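 Yeast wt1 strain exposed to compounds; growth inhibition measured relative to vehicle-treated controls.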
# [3] = NCI Yeast Anticancer Drug Screen. Data for the mgt1 strain (AID 153); settings: S. cerevisiae mgt1 mutant growth inhibition, active compounds read high
# Summary of the method: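 In the mgt1 strain, test compounds were added and growth inhibition was determined relative to vehicle-treated controls.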
# [4] = NCI Yeast Anticancer Drug Screen. Data for the rad50 strain (AID 155);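 note: 0% = growth of vehicle-only cultures of the same strain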; settings: S. cerevisiae rad50 strain growth inhibition, active compounds read high
# Summary of the method: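 Yeast carrying a defined DNA repair defect were exposed to test compounds, and growth was compared with vehicle-treated controls to give percent inhibition.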
# [5] = NCI Yeast Anticancer Drug Screen. Data for the mec2-1 strain (AID 157); settings: S. cerevisiae mec2-1 strain, active compounds read high
# Summary of the method: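 Each compound was tested on mec2-1 yeast, a strain altered in DNA damage repair or cell cycle control. Growth inhibition is reported relative to vehicle.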
# [6] = NCI Yeast Anticancer Drug Screen. Data for the rad14 strain (AID 159);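 note: 0% = growth of vehicle-treated control cultures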; settings: S. cerevisiae rad14 strain growth inhibition, active compounds read high
# Summary of the method: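 Yeast cells carrying a defined DNA-repair defect were exposed to compounds, and growth inhibition was calculated relative to vehicle-treated control cultures.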
# [7] = NCI Yeast Anticancer Drug Screen. Data for the sgs1 mgt1 strain (AID 161);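 note: 0% = growth of cultures given vehicle only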; settings: S. cerevisiae sgs1 mgt1 strain, active compounds read high
# Summary of the method: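 Read-out: growth inhibition vs vehicle controls. Cells: mutant yeast strain deficient in DNA damage repair.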
# [8] = NCI Yeast Anticancer Drug Screen. Data for the CLN2oe strain (AID 163);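 note: 0% = growth of vehicle-only control cultures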; settings: S. cerevisiae CLN2oe strain, active compounds read high
# Summary of the method: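 First, the altered yeast strain was treated with each compound; second, its growth was measured; finally, inhibition was derived by comparison with vehicle controls.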
# [9] = NCI Yeast Anticancer Drug Screen. Data for the cln2 rad14 strain (AID 165);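 note: 0% = growth equal to vehicle treated cultures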; settings: S. cerevisiae cln2 rad14 strain, active compounds read high
# Summary of the method: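 Test compounds were added to cln2 rad14 yeast cultures; inhibition of growth was then determined by comparison with vehicle treatment.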
# [10] = NCI Yeast Anticancer Drug Screen. Data for the bub3 strain (AID 167); settings: S. cerevisiae bub3 mutant strain, active compounds read high
# Summary of the method: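 Compounds were applied to a genetically altered yeast strain carrying a cell-cycle control defect. Growth inhibition was scored against vehicle-treated controls.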
# [11] = NCI Yeast Anticancer Drug Screen. Data for the wt2 strain (AID 169);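 note: 0% = growth of vehicle-treated yeast cultures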; settings: S. cerevisiae wt2 strain growth inhibition, active compounds read high
# Summary of the method: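 The panel's yeast strains carry defined changes in DNA repair or cell cycle genes. Each strain is grown with compound, and growth loss is scored relative to vehicle.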
# [12] = NCI Yeast Anticancer Drug Screen. Data for the mlh1 strain (AID 171);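 note: 0% = growth of vehicle-treated control cultures of the same strain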; settings: S. cerevisiae mlh1 strain growth inhibition, active compounds read high
# Summary of the method: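 Inhibition values reflect reduced yeast growth in the presence of compound, referenced to vehicle controls, using a strain chosen for its alteration in DNA repair or cell cycle control.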
# [13] = NCI Yeast Anticancer Drug Screen. Data for the sgs1 strain (AID 173);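 note: 0% = growth of vehicle-only control cultures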; settings: S. cerevisiae sgs1 mutant, active compounds read high
# Summary of the method: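 Vehicle-treated cultures served as reference for growth inhibition of a yeast strain altered in DNA damage repair or cell cycle control after compound exposure.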
# [14] = NCI Yeast Anticancer Drug Screen. Data for the mlh1 rad18 strain (AID 175); settings: S. cerevisiae mlh1 rad18 strain growth inhibition, active compounds read high
# Summary of the method: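 Inhibition values reflect reduced growth of mutant yeast versus vehicle-treated controls following compound exposure; the mutations affect DNA damage repair.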
# [15] = NCI Yeast Anticancer Drug Screen. Data for the rad18 strain (AID 177); settings: S. cerevisiae rad18 mutant growth inhibition, active compounds read high
# Summary of the method: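 Steps: expose repair-mutant yeast to compound; measure growth; express as inhibition relative to vehicle control.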
# [16] = at 5.0 µM (retest, dose inferred, filed as 0.5)
# [17] = at 50.0 µM (retest, dose inferred, filed as 5.0)
structure (smiles),measurement,setting,value
Cc1nc(-c2ccccc2)c(-c2ccccc2)s1,growth inhibition,[1]; at 1.2 µM,23%
same,growth inhibition,[1]; at 3.7 µM,0%
same,growth inhibition,[1]; at 11.0 µM,17%
same,growth inhibition,[1]; at 33.0 µM,68%
same,growth inhibition,[1]; at 100.0 µM,98% (active)
same,growth inhibition,[2]; at 1.2 µM,-12%
same,growth inhibition,[2]; at 3.7 µM,9%
same,growth inhibition,[2]; at 11.0 µM,9%
same,growth inhibition,[2]; at 33.0 µM,59%
same,growth inhibition,[2]; at 100.0 µM,98% (active)
same,growth inhibition,[3]; at 1.2 µM,24%
same,growth inhibition,[3]; at 3.7 µM,8%
same,growth inhibition,[3]; at 11.0 µM,44%
same,growth inhibition,[3]; at 33.0 µM,95% (active)
same,growth inhibition,[3]; at 100.0 µM,99% (active)
same,growth inhibition,[4]; at 1.2 µM,-29%
same,growth inhibition,[4]; at 3.7 µM,-24%
same,growth inhibition,[4]; [16],98% (active)
same,growth inhibition,[4]; at 11.0 µM,-19%
same,growth inhibition,[4]; at 33.0 µM,77% (active)
same,growth inhibition,[4]; [17],100% (active)
same,growth inhibition,[4]; at 50.0 µM,84.4% (active)
same,growth inhibition,[4]; at 100.0 µM,97% (active)
same,growth inhibition,[5]; at 1.2 µM,3%
same,growth inhibition,[5]; at 3.7 µM,26%
same,growth inhibition,[5]; [16],96% (active)
same,growth inhibition,[5]; at 11.0 µM,24%
same,growth inhibition,[5]; at 33.0 µM,67%
same,growth inhibition,[5]; [17],100% (active)
same,growth inhibition,[5]; at 50.0 µM,84.5% (active)
same,growth inhibition,[5]; at 100.0 µM,97% (active)
same,growth inhibition,[6]; at 1.2 µM,9%
same,growth inhibition,[6]; at 3.7 µM,10%
same,growth inhibition,[6]; at 11.0 µM,7%
same,growth inhibition,[6]; at 33.0 µM,84% (active)
same,growth inhibition,[6]; at 100.0 µM,97% (active)
same,growth inhibition,[7]; [16],-6%
same,growth inhibition,[7]; [17],100% (active)
same,growth inhibition,[7]; at 50.0 µM,88.4% (active)
same,growth inhibition,[8]; at 1.2 µM,-2%
same,growth inhibition,[8]; at 3.7 µM,-17%
same,growth inhibition,[8]; at 11.0 µM,1%
same,growth inhibition,[8]; at 33.0 µM,39%
same,growth inhibition,[8]; at 100.0 µM,96% (active)
same,growth inhibition,[9]; [16],71% (active)
same,growth inhibition,[9]; [17],101% (active)
same,growth inhibition,[9]; at 50.0 µM,66.1%
same,growth inhibition,[10]; at 1.2 µM,6%
same,growth inhibition,[10]; at 3.7 µM,2%
same,growth inhibition,[10]; [16],8%
same,growth inhibition,[10]; at 11.0 µM,22%
same,growth inhibition,[10]; at 33.0 µM,78% (active)
same,growth inhibition,[10]; [17],101% (active)
same,growth inhibition,[10]; at 50.0 µM,84.5% (active)
same,growth inhibition,[10]; at 100.0 µM,98% (active)
same,growth inhibition,[11]; at 1.2 µM,-38%
same,growth inhibition,[11]; at 3.7 µM,-16%
same,growth inhibition,[11]; at 11.0 µM,-20%
same,growth inhibition,[11]; at 33.0 µM,81% (active)
same,growth inhibition,[11]; at 100.0 µM,97% (active)
same,growth inhibition,[12]; at 1.2 µM,29%
same,growth inhibition,[12]; at 3.7 µM,16%
same,growth inhibition,[12]; at 11.0 µM,41%
same,growth inhibition,[12]; at 33.0 µM,87% (active)
same,growth inhibition,[12]; at 100.0 µM,97% (active)
same,growth inhibition,[13]; at 1.2 µM,-11%
same,growth inhibition,[13]; at 3.7 µM,-1%
same,growth inhibition,[13]; at 11.0 µM,6%
same,growth inhibition,[13]; at 33.0 µM,86% (active)
same,growth inhibition,[13]; at 100.0 µM,98% (active)
same,growth inhibition,[14]; [16],100% (active)
same,growth inhibition,[14]; [17],100% (active)
same,growth inhibition,[14]; at 50.0 µM,86.5% (active)
same,growth inhibition,[15]; at 1.2 µM,-10%
same,growth inhibition,[15]; at 3.7 µM,8%
same,growth inhibition,[15]; at 11.0 µM,6%
same,growth inhibition,[15]; at 33.0 µM,67%
same,growth inhibition,[15]; at 100.0 µM,94% (active)
C[C@@H]1C[C@H]2[C@@H]3CCC4=CC(=O)C=C[C@]4(C)[C@@]3(Cl)[C@@H](Cl)C[C@]2(C)[C@@]1(O)C(=O)COP(=O)(O)O,growth inhibition,[1]; at 1.2 µM,-1%
same,growth inhibition,[1]; at 3.7 µM,-3%
same,growth inhibition,[1]; at 11.0 µM,6%
same,growth inhibition,[1]; at 33.0 µM,1%
same,growth inhibition,[1]; at 100.0 µM,3%
same,growth inhibition,[2]; at 1.2 µM,1%
same,growth inhibition,[2]; at 3.7 µM,-2%
same,growth inhibition,[2]; at 11.0 µM,-3%
same,growth inhibition,[2]; at 33.0 µM,-4%
same,growth inhibition,[2]; at 100.0 µM,-2%
same,growth inhibition,[3]; at 1.2 µM,11%
same,growth inhibition,[3]; at 3.7 µM,5%
same,growth inhibition,[3]; at 11.0 µM,3%
same,growth inhibition,[3]; at 33.0 µM,8%
same,growth inhibition,[3]; at 100.0 µM,2%
same,growth inhibition,[4]; at 1.2 µM,4%
same,growth inhibition,[4]; at 3.7 µM,-10%
same,growth inhibition,[4]; [16],2%
same,growth inhibition,[4]; at 11.0 µM,3%
same,growth inhibition,[4]; at 33.0 µM,7%
same,growth inhibition,[4]; [17],19%
same,growth inhibition,[4]; at 50.0 µM,-34.1%
same,growth inhibition,[4]; at 100.0 µM,8%
same,growth inhibition,[5]; at 1.2 µM,-3%
same,growth inhibition,[5]; at 3.7 µM,-3%
same,growth inhibition,[5]; [16],17%
same,growth inhibition,[5]; at 11.0 µM,0%
same,growth inhibition,[5]; at 33.0 µM,-3%
same,growth inhibition,[5]; [17],5%
same,growth inhibition,[5]; at 50.0 µM,-36.9%
same,growth inhibition,[5]; at 100.0 µM,1%
same,growth inhibition,[6]; at 1.2 µM,-1%
same,growth inhibition,[6]; at 3.7 µM,0%
same,growth inhibition,[6]; at 11.0 µM,-2%
same,growth inhibition,[6]; at 33.0 µM,-2%
same,growth inhibition,[6]; at 100.0 µM,1%
same,growth inhibition,[7]; [16],-14%
same,growth inhibition,[7]; [17],6%
same,growth inhibition,[7]; at 50.0 µM,-30.8%
same,growth inhibition,[9]; [16],41%
same,growth inhibition,[9]; [17],-23%
same,growth inhibition,[9]; at 50.0 µM,26.1%
same,growth inhibition,[10]; at 1.2 µM,2%
same,growth inhibition,[10]; at 3.7 µM,-1%
same,growth inhibition,[10]; [16],-20%
same,growth inhibition,[10]; at 11.0 µM,2%
same,growth inhibition,[10]; at 33.0 µM,0%
same,growth inhibition,[10]; [17],-8%
same,growth inhibition,[10]; at 50.0 µM,-42.2%
same,growth inhibition,[10]; at 100.0 µM,-3%
same,growth inhibition,[11]; at 1.2 µM,-2%
same,growth inhibition,[11]; at 3.7 µM,-2%
same,growth inhibition,[11]; at 11.0 µM,-2%
same,growth inhibition,[11]; at 33.0 µM,-2%
same,growth inhibition,[11]; at 100.0 µM,-3%
same,growth inhibition,[13]; at 1.2 µM,0%
same,growth inhibition,[13]; at 3.7 µM,-3%
same,growth inhibition,[13]; at 11.0 µM,-2%
same,growth inhibition,[13]; at 33.0 µM,-1%
same,growth inhibition,[13]; at 100.0 µM,-1%
